Screening results deposited in PubChem BioAssay by several laboratories.
In the library only some 4% were active in any assay of this set; here they are far more common.
MazF activator: increases E. coli MazEF RNase cleavage of RNA; P0AE70; FAM/BHQ RNA-DNA oligo cleavage fluorescence, 5 h; activation, % at 20 µM; hit rate 0.32% among 350,000; AID 504720; in the data active means activation above about 50%
BoNT-F LC inh: inhibitors of Botulinum neurotoxin F light chain protease | inhibition, % at 10 µM | Multiplex microsphere protease cleavage assay, flow cytometry | hit rate 0.22% among 360,000; in the data active means inhibition above about 35%, passing the limit was not always enough; inconclusive means no clear call, values can overlap the other calls; further: plate controls were buffer without enzyme for full effect and enzyme alone for no effect
Anthrax LF prot: inhibitors of Bacillus anthracis lethal factor protease; P15917; multiplex microsphere protease cleavage assay, LF; inhibition, % at 10 µM; hit rate 0.12% among 360,000; further: plate controls were buffer without enzyme for full effect and enzyme alone for no effect
Target sequence (P15917 whole entry, looked up): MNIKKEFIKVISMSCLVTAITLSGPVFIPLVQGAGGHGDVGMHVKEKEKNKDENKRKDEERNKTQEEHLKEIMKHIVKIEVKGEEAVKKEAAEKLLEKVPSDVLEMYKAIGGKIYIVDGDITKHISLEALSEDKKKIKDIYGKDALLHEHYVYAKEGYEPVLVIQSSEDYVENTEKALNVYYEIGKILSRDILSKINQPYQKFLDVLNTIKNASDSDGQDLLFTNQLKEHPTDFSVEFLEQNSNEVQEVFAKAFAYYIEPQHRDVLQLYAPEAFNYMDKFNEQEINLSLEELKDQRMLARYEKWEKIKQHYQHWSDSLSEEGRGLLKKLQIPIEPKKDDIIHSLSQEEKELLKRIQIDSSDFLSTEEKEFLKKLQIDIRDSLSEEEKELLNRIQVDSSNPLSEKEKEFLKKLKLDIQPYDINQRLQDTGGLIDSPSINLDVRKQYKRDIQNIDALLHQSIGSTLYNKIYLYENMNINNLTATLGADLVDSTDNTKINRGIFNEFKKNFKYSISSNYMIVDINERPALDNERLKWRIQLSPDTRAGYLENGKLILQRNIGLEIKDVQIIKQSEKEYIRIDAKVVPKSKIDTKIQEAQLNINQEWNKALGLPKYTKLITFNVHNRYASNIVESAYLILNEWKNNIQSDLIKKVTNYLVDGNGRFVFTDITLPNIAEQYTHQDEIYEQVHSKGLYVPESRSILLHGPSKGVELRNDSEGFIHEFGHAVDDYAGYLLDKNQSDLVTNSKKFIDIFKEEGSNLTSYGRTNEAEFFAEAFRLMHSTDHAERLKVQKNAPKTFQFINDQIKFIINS
BoNT-A LC inh2: BoNT A light chain protease inhibition. multiplex microsphere protease substrate cleavage, flow cytometry. hit rate 0.17% among 360,000. AID 588499. inhibition, % at 10 µM; further: plate controls were buffer without enzyme for full effect and enzyme alone for no effect
Autofluor counter: flagged as autofluorescent in microsphere protease counterscreen. compound autofluorescence counterscreen, microsphere flow cytometry; active compounds read high. fluorescence intensity (test concentration not listed). hit rate 3.1% among 360,000. AID 624483; in the data active means fluorescence intensity above about 16000; inconclusive means no clear call, values can overlap the other calls
VHR inh abs: inhibitors of human VHR1 phosphatase (DUSP3); P51452; recombinant VHR phosphatase, pNPP absorbance; inhibition, % at 13.3 µM; hit rate 0.52% among 290,000; in the data active means inhibition above about 50%
Starred values were filed as active, the others as inactive; u = inconclusive; x = no result given. Unless noted, no stated cut-off is given here; in the data, active means inhibition above about 30%; inconclusive means no clear call, values can overlap the other calls; inactive means below that.

SMILES | MazF activator | BoNT-F LC inh | Anthrax LF prot | BoNT-A LC inh2 | Autofluor counter | VHR inh abs
Cc1cc(C)cc(NC(=O)CCc2c(C)nn(-c3ccc(N4CCCCC4)nn3)c2C)c1 | 2 | 3 | -2 | 0 | 4454 | 3
Cc1nn(C)cc1C(=O)Nc1cc(Oc2ccc(Cl)cc2)cc([N+](=O)[O-])c1 | -1 | 4 | -1 | 0 | 9504 | 40
CCN1C(=O)CC(N2CCN(C(c3ccccc3)c3ccccc3)CC2)C1=O (stereo not drawn) | 1 | -12 | 2 | 0 | 3331 | 7
Cc1cnc(NC(=O)c2cc3c(s2)CCCC3)s1 | 7 | -19 | -2 | 0 | 2722 | 30
COc1ccccc1CNc1cc(-c2ccccc2)ccc1OC | -6 | -10 | -6 | -2 | 2510 | -2
COc1cccc(C(=O)Nc2cc([N+](=O)[O-])ccc2N2CCN(C)CC2)c1 | -16 | -9 | -3 | -4 | 24311* | 2
CC1(C)NC(=O)N(CC(=O)O)C1=O | -1 | -4 | -4 | -2 | 17429* | 7
Cc1cc(NC(=O)c2cnn3c(C(F)F)cc(-c4ccccc4)nc23)no1 | 34 | 1 | -1 | u | 22272* | 6
O=C(OCC1OC(n2cnc3c(N(C(=O)c4ccccc4)C(=O)c4ccccc4)ncnc32)C(O)C1F)c1ccccc1 (stereo not drawn) | -1 | -7 | -2 | -4 | 24792* | 31
CCC1CCCCN1CCCNC(=O)C1CCCN(S(=O)(=O)N2CC(C)CC(C)C2)C1 (stereo not drawn) | 3 | -11 | -2 | -4 | 7420 | 54*
Cc1ccc(CN2CCCN(Cc3ccc(F)cc3Cl)S2(=O)=O)cc1 | -2 | 2 | 2 | -2 | 3667 | 53*
C=CCN1C(=O)/C(=C/c2ccsc2)SC1=S | 8 | -6 | -4 | -2 | 4206 | -42
Cc1c(Cl)cccc1NC(=S)N1CCN(Cc2ccccc2)CC1 | -4 | 1 | 2 | 0 | 23770* | 33
COc1ccc(CN2CCC(Oc3ccc(C(=O)NCc4ccccn4)cc3)CC2)c(F)c1 | -2 | -7 | -6 | 0 | 4346 | 57*
CC(C)c1ccc(NC2CCCN(C(=O)CCN3CCOCC3)C2)cc1 (stereo not drawn) | 10 | 0 | -3 | 0 | 5104 | 51*
Cc1cc(NC(=O)CSc2nc(-c3ccc(Br)cc3)nc3c2c(=O)n(C)c(=O)n3C)no1 | 1 | -4 | 2 | 0 | 6188 | 0
COC(=O)c1ccccc1NC(=O)C(C)NS(=O)(=O)c1ccc(OC)cc1 (stereo not drawn) | 4 | -6 | 1 | -1 | 3967 | -11
COC(=O)c1ccccc1NC(=O)Cn1cc2c(n1)CCC(C)C2 (stereo not drawn) | -5 | -4 | -8 | 0 | 5547 | 3
CCOC(=O)C(=N/O)/C(C)=N/NC(C)=O | -3 | 46* | -5 | 4 | 4605 | 4
C=CCN(CC=C)S(=O)(=O)c1ccc(C(=O)Nc2nnc(COC)o2)cc1 | 2 | 1 | -2 | 0 | 2095 | 22
COc1ccc(NC(=O)C2(c3ccc(NC(=O)c4ccc(OC(C)=O)cc4)cc3)CCCC2)cc1 | -26 | 1 | 0 | 1 | 20395* | 8
Cc1ccc(Cl)cc1N1CCN(S(=O)(=O)c2c(C)[nH]c(=O)[nH]c2=O)CC1 | -3 | 1 | 0 | u | 19342* | 26
COc1cc(NC(=O)c2sc3ncn(CC(=O)N4CCC(C)CC4)c(=O)c3c2C)cc(OC)c1OC | 2 | -2 | 5 | 0 | 5603 | 25
CCOCCn1c(N2CCN(c3ccc(OC)cc3)CC2)nc2c1c(=O)n(C)c(=O)n2C | 2 | -2 | -2 | 0 | 2474 | -6
CCN(Cc1ccncc1)S(=O)(=O)c1ccc(C(C)=O)cc1 | 7 | 2 | 0 | 1 | 22742* | -1
SMILES | MazF activator | BoNT-F LC inh | Anthrax LF prot | BoNT-A LC inh2 | Autofluor counter | VHR inh abs
O=C(Nc1cccnc1)C1CCCN(c2ncnc3c2nc2n3CCCCC2)C1 (stereo not drawn) | 4 | -1 | -3 | 2 | 5125 | 40
Cc1nc2cc(-c3cccc(F)c3)nn2c(C)c1CCC(=O)N1CCN(c2ccccn2)CC1 | 17 | 5 | -1 | 0 | 4310 | -13
CCOC(=O)c1c(NC(=O)COC(=O)c2ccccn2)sc(C(=O)N(C)C)c1C | -3 | 1 | 0 | -4 | u | x
CCCc1ccc(C(O)c2ncc(-c3ccc(C)cc3)[nH]2)cc1 (stereo not drawn) | x | -2 | -7 | 0 | 2937 | x
O=C(c1ccc(Br)s1)N1CCN(c2ncccn2)CC1 | 6 | 0 | 2 | 2 | 23389* | 12
CSc1ccccc1NC(=O)Nc1ccc(F)c(Cl)c1 | 0 | -10 | -3 | -4 | 24571* | 29
COc1cccc(C(=O)CSc2nc3ccccc3n2CC(=O)N2CCOCC2)c1 | -6 | -6 | -2 | 0 | 9737 | 17
COc1cc2c(cc1NS(=O)(=O)N1CCCCC1)oc1ccccc12 | -6 | -5 | -6 | -4 | 23461* | 15
CCCc1ccc(Oc2cc(N3CCOCC3)nc(-c3ccccc3)n2)cc1 | -5 | -1 | -2 | 1 | 23308* | x
O=C(NCCc1ccccn1)c1n[nH]c(=O)c2ccccc12 | 6 | -4 | -1 | -3 | 22070* | 2
CCc1sc(C(=O)N2CCCN(C)CC2)cc1Br | 4 | 1 | 1 | 0 | 5673 | 22
COC(=O)CCCCC1SCC2NC(=O)NC21O (stereo not drawn) | 9 | 79* | 4 | 10 | 4177 | 14
COc1cccc(CNC(=O)Cn2cc([N+](=O)[O-])cn2)c1 | 11 | x | x | x | x | 18
Nn1c(=O)c2ccccc2n2c(SCc3ccccc3)nnc12 | 5 | -1 | 1 | 0 | 3009 | -18
CC(C(=O)N1CCC(C(N)=O)CC1)N(c1ccc(Oc2ccccc2)cc1)S(C)(=O)=O (stereo not drawn) | -9 | 1 | 0 | 1 | 20200* | 16
CCN(CC)C(=O)C1CCCN(Cc2ccc(OC)c(C)c2C)C1 (stereo not drawn) | -3 | 2 | -1 | u | 21287* | 13
O=C1Nc2ccccc2/C1=C/c1cnc[nH]1 | 2 | 0 | -7 | 3 | 19606* | 33
CC(C)OC(=O)CC(=O)CSc1nc2c(c(-c3cccs3)c1C#N)CCC2 | -8 | 7 | 10 | 30* | 2297 | 8
O=C(NCc1cccnc1)c1ccc(Cl)c(Cl)c1 | 5 | -6 | -2 | 0 | 2843 | 17
OC(COc1cccc2ccccc12)CN1CCN(c2ccc(Cl)cc2)CC1 (stereo not drawn) | -8 | 35* | -3 | 0 | 3947 | 5
Cc1cc(Nc2cccc(F)c2)nc(NCc2ccccc2)n1 | 21 | -8 | 1 | 0 | 2228 | -5
O=C1NC(=O)N(Cc2ccco2)C(=O)/C1=C/c1cccn1CCOc1ccccc1Cl | -19 | 1 | -1 | 1 | 2596 | -12
CCCCNS(=O)(=O)c1ccc2nc(SCC(=O)c3ccc(C#N)cc3)[nH]c2c1 | 7 | 2 | 0 | 0 | 2820 | 57*
